The supplement of paper PMC13380429

Key:
[1] = test system: Vero E6 infected with SARS-CoV-2; experiment: morphology score (similarity to uninfected cells); higher = more like uninfected cells; details: 24 h
[2] = test system: Vero E6 infected with SARS-CoV-2; experiment: SARS-CoV-2 infection rate relative to infected DMSO; higher = more infection, active = 60 or less; details: 24 h

SMILES | morphology score [1] | SARS-CoV-2 infection rate [2]
CC(=O)OCC1=C(C(=O)O)N2C(=O)[C@@H](NC(=O)CS/C(=N/C(C)C)NC(C)C)[C@H]2SC1 [cefathiamidine] (10 µM) | 0.162 | 92% (inactive)
COc1ccc2nc3ccc(Cl)cc3c(SCCCN)c2c1 (10 µM) | 0.0488 | 91.5% (inactive)
OCCN(CCO)c1nc(N2CCCCC2)c2nc(N(CCO)CCO)nc(N3CCCCC3)c2n1 [dipyridamole] (10 µM) | 0.26 | 90.5% (inactive)
CN(c1ccccc1CNc1nc(Nc2ccc3c(c2)CC(=O)N3)ncc1C(F)(F)F)S(C)(=O)=O (10 µM) | 0.0447 | 114% (inactive)
C[N+]12CCCCC1CCC(=C(c1cccs1)c1cccs1)C2 (stereo unspecified) [tiquizium] (10 µM) | 0.138 | 93.5% (inactive)
COc1cc2nccc(Oc3ccc(NC(=O)Nc4ccc(F)cc4F)c(F)c3)c2cc1OC (10 µM) | 0.12 | 111% (inactive)
CCN(CC)CCCC(C)Nc1nc(C)cc(Nc2ccc3nc(C)cc(N)c3c2)n1 (stereo unspecified) (10 µM) | -0.115 | 110% (inactive)
CCOP(=S)(OCC)Oc1nc(Cl)c(Cl)cc1Cl [chlorpyrifos] (10 µM) | -0.24 | 112% (inactive)
COc1cc(C[C@H]2C(=O)OC[C@@H]2Cc2ccc(OC)c(OC)c2)ccc1O [arctigenin] (10 µM) | 0.0564 | 108% (inactive)
COCCN1CCC(C(=O)NO)(S(=O)(=O)c2ccc(Oc3ccc(OC(F)(F)F)cc3)cc2)CC1 (10 µM) | 0.0474 | 110% (inactive)
CCC(C/C=C/c1ccccc1)(c1ccccc1)N(C)CC1CC1 (stereo unspecified) [igmesine] (10 µM) | 0.316 | 97.5% (inactive)
O=C1CC2(CCCC2)CC(=O)N1CCNC[C@H]1COc2ccccc2O1 (10 µM) | -0.0647 | 113% (inactive)
CC(C)N(CCCNC(=O)Nc1ccc(C(C)(C)C)cc1)C[C@H]1O[C@@H](n2ccc3c(N)ncnc32)[C@H](O)[C@@H]1O (10 µM) | -0.157 | 108% (inactive)
Cc1ccccc1/N=N/c1ccc(NC(=O)c2ccnn2C)c(C)c1 (10 µM) | -0.087 | 109% (inactive)
CNC(=O)c1ccc(C)c(-n2c(C)cc(OCc3ccc(F)cc3F)c(Br)c2=O)c1 (0.833333 µM) | -0.158 | 116% (inactive)
Cc1oc(=O)oc1COC(=O)C1=C([C@H]2CCCO2)S[C@@H]2[C@@H]([C@@H](C)O)C(=O)N12 [faropenem-medoxomil] (10 µM) | -0.119 | 114% (inactive)
CCC(CC)(NC(=O)C(C)C)C(=O)N[C@@H](CCCNC(=N)N)C(=O)NC1(C(=O)NC(c2ccc(F)cc2)c2ccc(F)cc2)CCCC1 (10 µM) | -0.044 | 116% (inactive)
N[C@@H]1CONC1=O [cycloserine-(D)] (10 µM) | 0.0631 | 92.5% (inactive)
O=c1c(-c2ccc(O)cc2)coc2c([C@@H]3O[C@H](CO)[C@@H](O)[C@H](O)[C@H]3O)c(O)ccc12 [kakonein] (10 µM) | -0.0186 | 103% (inactive)
CCCC[C@@]1(C2CCCC2)Cc2cc(OCCCC(=O)O)c(Cl)c(Cl)c2C1=O (10 µM) | -0.08 | 92.5% (inactive)
Cl/C(=C\n1cncn1)c1ccc(Cl)cc1Cl [loreclezole] (10 µM) | 0.0913 | 102% (inactive)

SMILES | morphology score [1] | SARS-CoV-2 infection rate [2]
Oc1cc2c(cc1O)[C@H]1c3ccccc3CN[C@@H]1CC2 (racemic) [dihydrexidine] (10 µM) | -0.0209 | 101% (inactive)
O=S1(=O)c2cccc3cccc(c23)N1CCCN1CCN(c2ccc(F)cc2)CC1 [fananserin] (10 µM) | -0.0356 | 108% (inactive)
O=C(O)C(Cc1ccccc1[N+](=O)[O-])=NNc1nc(-c2ccc(Cl)c(Cl)c2)cs1 (10 µM) | 0.23 | 102% (inactive)
C[C@@]12CCc3occc3[C@H]1CC[C@@]13C[C@@H](CC[C@H]12)[C@@](O)(CO)C3 [cafestol] (10 µM) | -0.0842 | 112% (inactive)
CC(C)CNc1ccnc(NCc2csc(-c3ccccc3)n2)n1 (0.833333 µM) | -0.0256 | 106% (inactive)
Cc1cc(C2CCCCC2)n(O)c(=O)c1 [ciclopirox] (0.833333 µM) | 0.0975 | 96.5% (inactive)
Clc1ccc2c(c1)N=C(N1CCNCC1)c1ccccc1N2 [desmethylclozapine] (10 µM) | 0.467 | 53.5% (active)
O=C1NC(=O)[C@@]2(CCOc3ccc(F)cc32)N1 [sorbinil] (10 µM) | 0.139 | 98% (inactive)
CC(=O)NC[C@H]1CN(c2ccc(N3CCN(C(=O)CO)CC3)c(F)c2)C(=O)O1 [eperezolid] (10 µM) | 0.0417 | 112% (inactive)
CNCC(O)c1ccc(OC(=O)C(C)(C)C)c(OC(=O)C(C)(C)C)c1 (stereo unspecified) [dipivefrine] (10 µM) | 0.127 | 89.5% (inactive)
OCCC#Cc1nc(-c2ccc(F)cc2)c(-c2ccncc2)n1CCCc1ccccc1 (10 µM) | 0.0292 | 101% (inactive)
Cc1ccc(NC(=O)c2ccc(CN3CCN(C)CC3)cc2)cc1Nc1nccc(-c2cccnc2)n1 [imatinib] (10 µM) | 0.738 | 37% (active)
CCNC(=O)c1noc(-c2cc(C(C)C)c(O)cc2O)c1-c1ccc(CN2CCOCC2)cc1 (0.833333 µM) | 0.0632 | 94% (inactive)
O=C1OCCN1/N=C/c1ccc([N+](=O)[O-])o1 [furazolidone] (10 µM) | 0.0225 | 102% (inactive)
Cc1cc(Nc2cc(C)c(C#N)c(N[C@@H](C)CCCC(C)(C)O)n2)n[nH]1 (10 µM) | -0.0857 | 113% (inactive)
[NH-]c1c[n+](N2CCOCC2)no1 [linsidomine] (10 µM) | -0.0679 | 117% (inactive)
Nc1cc(-c2ccncc2)c[nH]c1=O [amrinone] (10 µM) | 0.00166 | 112% (inactive)
COc1cc(C[C@H]2c3cc(OC)c(OC)cc3CCN2C)c(Oc2cc3c(cc2OC)-c2c(OC)c(OC)cc4c2[C@H](C3)N(C)CC4)cc1OC [thaliblastine] (10 µM) | 0.443 | 30.5% (active)
CCc1cccc(CC)c1NC(=O)CN(CC(=O)O)CC(=O)O [etifenin] (10 µM) | 0.115 | 109% (inactive)
COc1cccc(/C=N/N=C/c2cccc(OC)c2)c1 (10 µM) | 0.132 | 92% (inactive)
CC(C)[C@H](O)C(=O)N[C@@H](C)C(=O)N[C@@H]1C(=O)N(C)CCc2ccccc21 [semagacestat] (10 µM) | 0.0376 | 120% (inactive)

SMILES | morphology score [1] | SARS-CoV-2 infection rate [2]
COc1ccc(-c2cc(=O)c3c(O)c(OC)c(O)cc3o2)cc1OC [eupatilin] (10 µM) | -0.0115 | 109% (inactive)
CC1(C)CCC(C)(C)c2cc(C(=O)Nc3ccc(C(=O)O)cc3)ccc21 (10 µM) | -0.326 | 112% (inactive)
CN[C@H](CNC(=O)N1CCC[C@@H]([C@@H](OCCNC(=O)OC)c2cccc(Cl)c2)C1)C[C@H]1CCCOC1 (10 µM) | -0.0283 | 105% (inactive)
Cc1cc2c(cc1C(F)(F)F)N(C(=O)Nc1ccc(Oc3cccnc3C)nc1)CC2 (10 µM) | 0.281 | 90.5% (inactive)
CC/C=C\C/C=C\C/C=C\C/C=C\C/C=C\C/C=C\CCC(=O)OCC [doconexent-ethyl-ester] (10 µM) | 0.193 | 88.5% (inactive)
Oc1nc(O)c2nc(O)[nH]c2n1 [uric-acid] (10 µM) | -0.0319 | 106% (inactive)
COc1ccc(N(C)c2nc(C)nc3ccccc23)cc1 [verubulin] (10 µM) | -0.0973 | 95% (inactive)
CCOC(=O)Nc1cc2c(c(N)n1)N=C(c1ccccc1)[C@H](C)N2 [mivobulin] (10 µM) | -0.0939 | 112% (inactive)
CCCN[C@@H]1CCc2c(OC)cccc2[C@@H]1C (10 µM) | 0.0456 | 100% (inactive)
Cc1nc(C#Cc2ccnc(Cl)c2)c(C)n1-c1ccc(F)cc1 [basimglurant] (10 µM) | 0.114 | 112% (inactive)
c1ccc(CCNc2nc(-c3ccccc3)cs2)cc1 [fanetizole] (10 µM) | -0.0158 | 99.5% (inactive)
O=C(O)C(=O)CBr [3-bromopyruvate] (10 µM) | -0.102 | 111% (inactive)
O=C(NOCCO)c1ccc2cncn2c1Nc1ccc(I)cc1F (0.833333 µM) | -0.298 | 121% (inactive)
c1cc(OCCN2CCCCC2)cc(-c2n[nH]c3ccc(-c4nnc[nH]4)cc23)c1 (10 µM) | 0.363 | 94.5% (inactive)
CCN(CC)CCN(Cc1ccc(-c2ccc(C(F)(F)F)cc2)cc1)C(=O)Cn1c(SCc2ccc(F)cc2)nc(=O)c2c1CCC2 [darapladib] (0.833333 µM) | -0.0453 | 106% (inactive)
CC#CCC(C)[C@H](O)/C=C/[C@@H]1[C@H]2C/C(=C/CCCC(=O)O)C[C@H]2C[C@H]1O (stereo partly specified) [iloprost] (10 µM) | 0.0115 | 108% (inactive)
CCc1cccc2c3c([nH]c12)C(CC)(CC(=O)O)OCC3 (stereo unspecified) [etodolac] (10 µM) | -0.0116 | 115% (inactive)
Nc1ncnc2c1nc(Br)n2[C@@H]1O[C@@H]2COP(=O)(O)O[C@H]2[C@H]1O [8-bromo-cAMP] (10 µM) | 0.422 | 102% (inactive)
c1ccc2nc(C3=NCCN3)ccc2c1 (10 µM) | 0.125 | 93% (inactive)
COc1cccc(-c2ccc(NC(=O)C3=C(C(=O)O)CCC3)c(F)c2)c1 (10 µM) | 0.159 | 94.5% (inactive)
N#CCC(=O)c1ccccc1 (10 µM) | 0.0172 | 112% (inactive)
